In PubChem BioAssay AID1159580 (chemical genetic matrix, 2015):
Values joined by “and” are separate entries in the source; they are usually repeats but may differ in a detail not shown here. Equal entries are not always repeated. Screen size: about 5,500 compounds; about 2,000 (36%) were called active. Inconclusive results (about 18%) are left out. Rule as the data show it: active = normalized growth mostly below about 0.91 (no sharp cut-off); inconclusive = no clear call, values can overlap the other calls; inactive = mostly above about 0.92. The list shows a part of the results.

Assay: chemical genetic growth profiling, strain panel (AID 1159580);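 also: tested at 20 µM; growth read once vehicle control cultures reached saturation at 30 °C; 1 = growth at the plate median or of vehicle wells; lower values mean less growth of the strain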
Conditions: S. cerevisiae deletion strains, growth OD

Measured: normalized growth

O=c1oc2c(O)c(O)cc3c(=O)oc4c(O)c(O)cc1c4c23
0.41 (active) and 0.994 (inactive): locus YHR030C, strain SLT2, stronger effect = lower value
inactive: locus YBR021W, strain FUR4, stronger effect = lower value 0.907 | locus YBR171W, strain sec66, stronger effect = lower value 0.938 | locus YDL005C, strain med2, stronger effect = lower value 0.986 | locus YDR001C, strain nth1, stronger effect = lower value 0.96 | locus YDR195W, strain ref2 0.876 | locus YEL061C, strain CIN8 (second series), stronger effect = lower value 0.917 | locus YER110C, stronger effect = lower value 0.971 | locus YGL078C, strain dbp3, stronger effect = lower value 0.976 | locus YGL227W, strain vid30, stronger effect = lower value 1 | locus YGL240W, strain doc1, stronger effect = lower value 0.923 | locus YHR079C, strain IRE1, stronger effect = lower value 0.978 | locus YHR094C, strain hxt1, stronger effect = lower value 0.964 | locus YIL125W, strain kgd1, stronger effect = lower value 0.956 | locus YJL115W, strain asf1, stronger effect = lower value 0.912 | locus YJL129C, strain trk1, stronger effect = lower value 0.898 | locus YJR066W, strain TOR1, stronger effect = lower value 0.974
0.28 (active) and 0.983 (inactive): locus YJL095W, strain BCK1, stronger effect = lower value
active: locus YAL013W, strain DEP1, stronger effect = lower value 0.55 | locus YAL021C, strain ccr4, stronger effect = lower value 0.352 | locus YAL026C, strain drs2, stronger effect = lower value 0.545 | locus YAL030W, strain snc1, stronger effect = lower value 0.817 | locus YBL061C, strain skt5, stronger effect = lower value 0.591 | locus YBR009C, strain hhf1, stronger effect = lower value 0.754 | locus YBR023C, strain chs3, stronger effect = lower value 0.533 | locus YBR229C, strain ROT2, stronger effect = lower value 0.903 | locus YBR231C, strain swc5, stronger effect = lower value 0.53 | locus YBR279W, strain paf1, stronger effect = lower value 0.699 | locus YCL011C, strain gbp2, stronger effect = lower value 0.745 | locus YCL016C, strain dcc1, stronger effect = lower value 0.722 | locus YCL029C, strain bik1, stronger effect = lower value 0.502 | locus YCL061C, strain MRC1, stronger effect = lower value 0.84 | locus YCL069W, strain vba3, stronger effect = lower value 0.855 | locus YCR088W, strain abp1, stronger effect = lower value 0.895 | locus YDL035C, strain GPR1, stronger effect = lower value 0.681 | locus YDL040C, strain nat1, stronger effect = lower value 0.868 | locus YDL074C, strain BRE1, stronger effect = lower value 0.541 | locus YDL101C, strain DUN1, stronger effect = lower value 0.598 | locus YDL185W, strain tfp1, stronger effect = lower value 0.835 | locus YDL192W, strain arf1, stronger effect = lower value 0.558 | locus YDR069C, strain doa4, stronger effect = lower value 0.521 | locus YDR101C, strain arx1, stronger effect = lower value 0.749 | locus YDR137W, strain rgp1, stronger effect = lower value 0.496 | locus YDR150W, strain NUM1, stronger effect = lower value 0.778 | locus YDR159W, strain sac3, stronger effect = lower value 0.738 | locus YDR162C, strain NBP2, stronger effect = lower value 0.661 | locus YDR297W, strain sur2, stronger effect = lower value 0.746 | locus YDR318W, strain mcm21, stronger effect = lower value 0.651 | locus YDR334W, strain swr1, stronger effect = lower value 0.574 | locus YDR335W, strain msn5, stronger effect = lower value 0.784 | locus YDR388W, stronger effect = lower value 0.538 | locus YDR392W, strain spt3, stronger effect = lower value 0.695 | locus YDR502C, strain sam2, stronger effect = lower value 0.561 | locus YEL003W, strain gim4, stronger effect = lower value 0.697 | locus YEL037C, strain rad23, stronger effect = lower value 0.767 | locus YEL061C, strain CIN8, stronger effect = lower value 0.753 | locus YER015W, strain faa2, stronger effect = lower value 0.583 | locus YER016W, strain bim1, stronger effect = lower value 0.818 | locus YER111C, strain swi4, stronger effect = lower value 0.436 | locus YER155C, strain BEM2 (second series), stronger effect = lower value 0.745 | locus YER155C, strain BEM2, stronger effect = lower value 0.74 | locus YER167W, strain BCK2, stronger effect = lower value 0.799 | locus YFR010W, strain ubp6, stronger effect = lower value 0.713 | locus YGL086W, strain mad1, stronger effect = lower value 0.583 | locus YGL167C, strain pmr1, stronger effect = lower value 0.653 | locus YGL173C, strain kem1, stronger effect = lower value 0.417 | locus YGL248W, strain PDE1, stronger effect = lower value 0.649 | locus YGL253W, strain hxk2, stronger effect = lower value 0.768 | locus YGR078C, strain PAC10, stronger effect = lower value 0.616 | locus YGR135W, strain pre9, stronger effect = lower value 0.559 | locus YGR252W, strain gcn5, stronger effect = lower value 0.588 | locus YHR013C, strain ard1, stronger effect = lower value 0.563 | locus YHR027C, strain rpn1, stronger effect = lower value 0.539 | locus YHR079C, strain IRE1 (second series), stronger effect = lower value 0.824 | locus YHR129C, strain ARP1, stronger effect = lower value 0.603 | locus YHR142W, strain chs7, stronger effect = lower value 0.563 | locus YHR200W, strain rpn10, stronger effect = lower value 0.712 | locus YIL066C, strain RNR3, stronger effect = lower value 0.669 | locus YIL073C, strain SPO22, stronger effect = lower value 0.546 | locus YIR030C, strain dcg1, stronger effect = lower value 0.776 | locus YJL092W, strain hpr5, stronger effect = lower value 0.861 | locus YJL095W, strain BCK1 (second series), stronger effect = lower value 0.675 | locus YJL134W, strain LCB3, stronger effect = lower value 0.823 | locus YJL154C, strain vps35, stronger effect = lower value 0.864 | locus YJL164C, strain tpk1, stronger effect = lower value 0.679 | locus YJL166W, strain qcr8, stronger effect = lower value 0.73 | locus YJL168C, strain set2, stronger effect = lower value 0.898 | locus YJL187C, strain SWE1 (second series), stronger effect = lower value 0.493 | locus YJL187C, strain SWE1, stronger effect = lower value 0.742 | locus YJR043C, strain POL32, stronger effect = lower value 0.596
